USP17 block: human USP17-like deubiquitinase inhibition | 47,000 tested, 6.5% active | inhibition, % at 50 µM | AID 1645855 | A8MUK1 | purified USP17, Ub-rhodamine cleavage fluorescence, 3 h
Target sequence (A8MUK1 whole entry, looked up): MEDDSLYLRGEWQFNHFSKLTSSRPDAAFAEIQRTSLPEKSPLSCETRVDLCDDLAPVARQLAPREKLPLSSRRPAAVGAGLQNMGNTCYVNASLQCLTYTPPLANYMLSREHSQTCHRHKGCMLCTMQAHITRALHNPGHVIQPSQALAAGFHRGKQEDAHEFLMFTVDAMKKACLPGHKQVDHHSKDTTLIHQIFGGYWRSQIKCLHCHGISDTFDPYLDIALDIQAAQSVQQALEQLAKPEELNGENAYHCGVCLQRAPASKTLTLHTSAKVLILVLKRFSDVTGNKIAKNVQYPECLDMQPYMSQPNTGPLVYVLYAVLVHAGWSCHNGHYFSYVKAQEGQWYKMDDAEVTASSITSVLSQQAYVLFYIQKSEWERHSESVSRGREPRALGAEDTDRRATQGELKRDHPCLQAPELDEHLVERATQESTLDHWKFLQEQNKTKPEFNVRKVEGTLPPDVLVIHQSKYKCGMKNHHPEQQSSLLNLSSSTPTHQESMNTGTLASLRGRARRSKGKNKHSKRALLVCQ
USP28 inh: human USP28 deubiquitinase inhibition | inhibition, % at 25 µM | 47,000 tested, 3% active | purified USP28, Ub-rhodamine cleavage fluorescence, 30 min | Q96RU2
USP30 block: blocks human USP30 ubiquitin-rhodamine cleavage; inhibition, % at 25 µM; purified USP30, Ub-rhodamine cleavage fluorescence; 47,000 tested, 5.3% active; AID 1645860; Q70CQ3
USP8 block: inhibitors of human USP8 deubiquitinase. P40818. purified USP8, Ub-rhodamine cleavage fluorescence, 30 min. inhibition, % at 20 µM. 47,000 tested, 4.2% active
Of the large screens only hits and unclear results are named; the others gave an inactive call. An excerpt weighted towards active compounds, which were near 13% of everything screened. Cut-off read from the data, not from the text of the source: active = inhibition above about 30%; inactive = the rest.

CCN(C(=O)c1cc2c(s1)-c1ccccc1OC2)c1ccccc1F	USP28 inh 51.9
O=C(Nc1ccc(Cl)cc1)N1Cc2cccn2-c2ccccc21	none
Cc1cccn2c(=O)c3cc(C#N)c(=O)n(-c4ccccc4[N+](=O)[O-])c3nc12	USP17 block 38.9
Cn1cc(CCNS(=O)(=O)c2cccc(F)c2)c2cccnc21	none
N#Cc1c(Cl)cccc1Oc1ccc(S(=O)(=O)N2CCC(O)CC2)cc1	USP17 block 66
O=C(Nc1ccc(N2CCOCC2)c(S(=O)(=O)Nc2ccccc2Cl)c1)C1CCCC1	none
Cc1ccccc1CN1C[C@H]2C[C@H](C(=O)N3CCCC3)[C@@H](C1)O2	none
COc1ccc(CNC(=O)c2cc(S(=O)(=O)N3CCOCC3)ccc2C)cc1	none
O=c1cc(CN2CCCCC2)nc(-c2ccccc2)[nH]1	none
CN1C(=O)COc2cc(-c3noc(C(=O)NC4CCCCCC4)n3)ccc21	USP30 block 56
COCc1nc2cccnc2n1C1CCN(S(=O)(=O)c2ccccc2C)CC1	none
O=c1c2ccsc2ncn1Cc1ccccc1F	USP28 inh 32
CN(C(=O)C1(c2ccccc2)CC1)c1nc2c(s1)CCc1occc1-2	none
CCS(=O)(=O)N1CCCc2cc(C(=O)Nc3ccccc3OC)ccc21	none
Cc1oc2ncn3nc(C(C)Oc4cccc5ccccc45)nc3c2c1C (stereo unspecified)	USP17 block 32, USP8 block 78
CN(C1CCCCC1)S(=O)(=O)N1CCCC(C(=O)NCc2ccccc2Cl)C1 (stereo unspecified)	none
Cc1ncc(CO)c2cc(C(=O)Nc3ccc(F)cc3F)c(=Nc3ccccc3)oc12	none
N#C/C(=C\c1ccc(OCc2cccc(C(=O)O)c2)cc1)c1ccc(F)cc1	USP17 block 69, USP8 block 59
COc1ccc(N2CCN(C(=O)CCCCCn3c(=O)[nH]c4ccccc4c3=O)CC2)cc1	none
Cc1ccc(C(=O)c2cn(CC(=O)Nc3ccc4c(c3)OCO4)c3ccccc3c2=O)cc1	USP17 block 85, USP30 block 79, USP8 block 90
O=C(CN1CCCN(Cc2ccccc2)S1(=O)=O)Nc1ccc(F)cc1	USP30 block 33.0
COc1ccc(OC)c(NC(=O)CS(=O)(=O)c2cn(CC(=O)N3CCC(C)CC3)c3ccccc23)c1	USP17 block 51, USP8 block 32
COc1ccc(NC(=O)CSc2ccc(F)cc2)cc1	USP30 block 34
COc1ccc(CCNC(=O)c2cc3c(s2)-c2ccccc2OC3)cc1	USP17 block 36.8 (no result: USP28 inh, USP30 block)
COc1ccc(-n2c(C)cc(C(=O)CSc3nncn3-c3ccccc3OC)c2C)cc1	USP17 block 34, USP28 inh 30
COc1ccc(NC(=O)Cn2c(=O)n(CCCC(=O)NC3CCCC3)c(=O)c3cc(Cl)ccc32)c(OC)c1	USP30 block 31
COCC1CN(C(=O)c2cccn2C)Cc2cn(CC3CC3)nc21 (stereo unspecified)	none
O=C(Cn1c(=O)n(Cc2ccc3c(c2)OCO3)c(=O)c2ccccc21)c1ccccc1	USP30 block 36, USP8 block 36
O=C(Cn1c(=O)n(Cc2ccc(F)cc2)c(=O)c2ncccc21)N1CCCc2ccccc21	none
Cc1ccc(-n2nnc(C(=O)NCC3CCCO3)c2N)c(C)c1 (stereo unspecified)	none
COc1cc(OC)cc(C(=O)Nc2ccc(Cn3cncn3)cc2)c1	none
O=C(CCc1nnc2n(Cc3ccc(Cl)cc3)c(=O)c3ccccc3n12)N1CCN(c2ccccc2)CC1	none
CCc1cccc(C)c1NC(=O)CNC(c1ccccc1)c1ccccc1	none
Cc1sc(-c2ccncc2)nc1OC(=O)c1ccc(Cl)cc1Cl	none
N#C/C(=C/c1ccc(OCc2cccc(C(=O)O)c2)cc1)c1ccccc1	none
COc1ccc(-c2cn(-c3ccc(SC(F)F)cc3)c3[n+]2CCC3)cc1OC	USP30 block 30.0
CCn1c(=O)n(CC(=O)c2ccc(F)cc2)c2c(C(N)=O)nc(-c3ccc(C)o3)nc21	USP17 block 34.2
COc1ccc(NC(=O)c2nnn(-c3ccccc3)c2C)cc1OC	USP28 inh 55.8

High-throughput results deposited in PubChem by Buhrlage Lab, Dana-Farber Cancer Institute and Novartis Institutes for BioMedical Research (Cambridge, Mass).
